Source: PubChem
This is a sample that favours compounds with a hit; in the whole collection about 19% have one here.
HT1080 IDH1KD tx: toxicity to HT-1080 IDH1 knockdown cells (counter line); HT-1080 IDH1 knockdown viability, ATP luminescence, 48 h; Potency, µM (series often up to 46.1 µM), actives largely listed as cytotoxic; actives 2% (n = 360,000)
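Assay cells: HT-1080 with IDH1 knockdown, 750 per well, RPMI/5% FBS. Exposure: 48 h at 37 °C following 2 h pre-incubation. Read: CellTiter-Glo luminescence; fitted concentration-response, curve class assigned.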
DT40 TDP1 no CPT: qHTS for Inhibitors of human tyrosyl-DNA phosphodiesterase 1 (TDP1): qHTS in cells in absence of CPT. DT40 Tdp1-/- hTDP1 cells, no CPT, ATP luminescence, 48 h. Potency, µM (doses to about 46.2 µM), usual class: inhibitors. actives 15% (n = 420,000); also: nearly all actives have a fitted effect of over 55% in size
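Compound effects on proliferation are scored in DT40 Tdp1-/-;hTDP1 cells in the absence of CPT. ATP levels (CellTiter-Glo luminescence) are recorded after a ≥48 hr, 37 °C incubation.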
DT40 TDP1 CPT: growth inhibition of DT40 Tdp1-/-;hTDP1 cells with camptothecin (screen for TDP1 inhibitors) | chicken DT40 Tdp1-/-;hTDP1 cells + 20 nM CPT, ATP luminescence, 48 h | Potency, µM (top dose mostly 46.2 µM), hits mostly inhibitors | actives 12% (n = 420,000) | AID 686979; also: nearly all actives have a fitted effect of over 55% in size
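Chicken DT40 Tdp1-/- cells stably complemented with human TDP1 were seeded at 400 cells/well in medium containing 20 nM camptothecin, exposed to pin-transferred compounds, and grown at 37 °C for at least 48 hr. Viability was read as ATP luminescence.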
IL1B secr inh: inflammasome signaling inhibition, IL-1 beta readout. THP-1 LPS/ATP IL-1B secretion, AlphaLISA, 16 h; hits give low values. activity change, % at 57.5 µM. actives 4.7% (n = 360,000). AID 743279; in the data active = activity change below about -50%; inconclusive = mostly about -30% to -49%
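Secreted IL-1B measured by AlphaLISA bead assay after 16 h compound exposure of THP-1 cells; compounds (final up to 57.5 uM) added 1 h before LPS (250 ng/mL) and ATP (1.25 mM) stimulation; lower signal means less secretion.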
HT1080-NT tox: kills 2HG-producing HT-1080-NT fibrosarcoma cells | HT-1080-NT fibrosarcoma viability, CellTiter-Glo ATP luminescence, 48 h | Potency, µM (titrated, usually from 46.1 µM), actives largely listed as cytotoxic | actives 1.6% (n = 360,000);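 also: NT is the 2HG producing partner of a matched IDH1 knockdown line; nearly all actives have a fitted effect of over 55% in size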
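HT-1080-NT; 750 cells/well; 5% FBS RPMI; 48 h compound, 37 degrees C; CellTiter-Glo luminescence; curve fitting and curve-class assignment.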
ELG1 repair inh: ELG1-dependent DNA repair inhibition; Potency, µM (doses to about 46.1 µM), usual class: inhibitors; HEK293T ELG1-luciferase reporter, luminescence, 16 h; DNA damage induced by 5-fluorouridine; actives 2.3% (n = 330,000); AID 504467; also: nearly all actives have a fitted effect of over 55% in size
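Reporter activity after DNA damage by 5-fluorouridine is monitored. Compound-treated cells incubate 16 hr at 37 °C, then ONE-Glo is added for 30 min before luminescence reading.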
Numbers stand for hits; 0 = inactive; ? = inconclusive; - = not tested or not shown; ! = not confirmed by another sample; [ ] = dose if it differs, or a comment. Unless noted, calls follow the shape of the dose curve; as a rule, active = well fitted curve in the direction sought with a large enough effect; inconclusive = small, poorly fitted or top-dose-only effect, or another doubt; inactive = no such curve, though single readings can be large; an effect the other way counts as inactive or inconclusive.

SMILES | HT1080 IDH1KD tx | DT40 TDP1 no CPT | DT40 TDP1 CPT | IL1B secr inh | HT1080-NT tox | ELG1 repair inh
CCOC(=O)C(C)(C)N(Cc1ccc(Cl)cc1)S(=O)(=O)c1ccc(Cl)c([N+](=O)[O-])c1 | - | - | - | - | - | 18µM
COc1ccccc1C(=O)Nc1cc(-c2cccc(Br)c2)nn1-c1ccccc1 | - | 7.3µM | 15µM | - | - | -
CNC(=O)c1cc(S(=O)(=O)Nc2ccc3c(c2)OCO3)ccc1C | 0 | 0 | 0 | 0 | 0 | 0
COC(=O)CCNCCSc1nnc(-c2ccco2)n1Cc1ccccc1 | 0 | 8.2µM | 12µM | 0 | 0 | 0
COc1ccc(/C=N/NC(=O)C(=O)/C=C2\NC3(CCCC3)Cc3ccccc32)cc1 | 0 | ? | ? | 0 | 0 | 23.1µM
Cc1ccc(NC(=O)CSC2=NN3CCCC(=O)N=C3S2)cc1Cl | 0 | 21µM | ? | 0 | 0 | 0
O=C(Nc1ccc(-c2csc(Nc3cccc(C(F)(F)F)c3)n2)cc1)c1ccccc1 | 0 | 9.2µM | 4.6µM | 0 | 0 | 12µM
CO/N=C(\C(=O)N[C@@H]1C(=O)N2C(C(=O)O)=C(CSc3nc(C)c(CC(=O)O)s3)CS[C@H]12)c1csc(N)n1 | - | 0 | 0 | - | - | -
COc1ccc(-n2c(=O)c3c(c4cc(OC)ccc4n3C)n(C)c2=O)cc1 | - | 0 | 0 | - | - | -
O=C(Nc1ccc(C(=O)O)cc1)/C(=C\C=C\c1ccccc1)NC(=O)c1ccccc1Cl | 0 | 0 | 0 | 0 | 0 | 0
CCc1cccc2c(C(=O)CCl)c[nH]c12 | 14.6µM | 20.6µM | 14.6µM | -94.7 | ? | 0
O=C(NC1CC1)C1CC(=O)N(c2ccc(F)cc2)C1 (stereo not drawn) | 0 | 0 | 0 | 0 | 0 | 0
COc1cccc(Cn2c(=O)n(-c3ccc(Br)cc3F)c(=O)c3sc4ccccc4c32)c1 | - | ? | 9.2µM | - | - | -
c1ccc(Nc2ncnc3ccc(-c4cccnc4)cc23)cc1 | - | 18µM | ? | - | - | -
COc1ccc(C2CC(c3cccs3)=NN2C(=O)CSC2=NCCS2)cc1 (stereo not drawn) | 0 | ? | 0 | -81 | 0 | 0
CN1C(=O)/C(=C\c2ccccc2OCc2ccccc2)SC1=S | 0 | 0 | 0 | 0 | 0 | 0
COc1ccc(C(=O)CSc2nnc(CNc3ccc(C)cc3C)o2)cc1 | 0 | ? | ? | 0 | 0 | 0
Cc1ccc(NC(=O)c2ccc(Br)o2)c([N+](=O)[O-])c1 | 0 | 0 | 0 | 0 | 0 | -
O=C(Nc1cccc(C(F)(F)F)c1)C1Cc2c(-c3ccccc3)ccnc2O1 (stereo not drawn) | 23µM | 26µM | ? | 0 | ? | -
Cc1nc2nc(NC(=O)c3ccco3)[nH]n2c(=O)c1C | 0 | 0 | 0 | 0 | 0 | 0
CCCOc1cc(C)c(S(=O)(=O)NCCOC)cc1C | 0 | ? | 26µM | 0 | 0 | 0
COc1cccc2c1cc1c(=O)n(CC(=O)NCc3ccc(C)o3)nc(C)n12 | - | 0 | 0 | - | - | -
Clc1ccc(CN2CCC(Cc3ccccc3)CC2)cc1 | 0 | ? | 0 | -96 | 0 | 0
O=C(/C=C\c1ccc(-c2cccc([N+](=O)[O-])c2)o1)N1CCOCC1 | 0 | 23.1µM | ? | 0 | 0 | 0
Nc1nc2ccc(S(=O)(=O)N3CCCCC3)cc2s1 | 0 | 9.2µM | 8.2µM | -106 | 0 | 0
SMILES | HT1080 IDH1KD tx | DT40 TDP1 no CPT | DT40 TDP1 CPT | IL1B secr inh | HT1080-NT tox | ELG1 repair inh
CCOc1cc(NC(=O)c2ccccn2)c(OCC)cc1NC(=O)c1ccc(C)cc1 | 0 | 3.3µM | 5.2µM | 0 | 0 | 0
CCOC(=O)c1cc(=O)n2nc(-c3ccccc3F)nc2s1 | 0 | 23.1µM | ? | 0 | 0 | 0
O=C(NNC(=O)c1cccc(S(=O)(=O)Nc2ccccc2F)c1)c1ccncc1 | 0 | 0 | 0 | 0 | 0 | -
CCOc1ccc(NC(=O)/C(C#N)=C/c2cn(CC(=O)O)c3ccccc23)cc1 | 0 | 0 | 0 | 0 | 0 | ?
CC(C)(C)n1nnnc1C(c1ccc(Cl)cc1)N(Cc1cccnc1)Cc1ccco1 (stereo not drawn) | ? | 0 | 18µM | 0 | ? | 0
COc1ccc(NC(=O)C2CCCN(S(=O)(=O)c3ccc4c(c3)CCCN4C(C)=O)C2)cc1Cl (stereo not drawn) | 0 | ? | 21µM | 0 | 0 | ?
CCn1c(=O)c2sccc2n2c(CCC(=O)NCc3ccc(Cl)cc3)nnc12 | - | 21µM | ? | - | - | -
Cc1cccc(CN2CCN(C3CN(Cc4cn(Cc5cccc(Cl)c5)nn4)S(=O)(=O)C3)CC2)c1 (stereo not drawn) | 0 | 14.6µM | 18.4µM | 0 | 0 | -
COc1cc(OC)nc(Nc2nc(C(N)Cc3ccc(F)cc3)cs2)n1 (stereo not drawn) | ? | 23µM | 21µM | - | ? | -
Cc1ccc(N2CCn3c2nc2c3c(=O)n(C/C=C/c3ccccc3)c(=O)n2C)cc1C | - | 0 | 0 | - | - | -
COc1ccc(-c2noc(CCC(=O)N3CCN(c4ccccc4OC)CC3)n2)cc1 | 0 | 21µM | ? | 0 | 0 | ?
CCOc1ccc(OCC)c(Nc2nc3ccccc3c3nnc(C)n23)c1 | - | ? | 0 | - | - | -
COc1ccc(Br)cc1CNC(=O)c1ccc2nc(C(C)C)oc2c1 | - | 0 | 0 | - | - | -
O=C(/C=C/c1ccc(Cl)cc1Cl)N1CCN(c2ccccc2[N+](=O)[O-])CC1 | 0 | ? | 0 | -60.4 | 0 | ?
COc1ccc2c(c1)N(C[C@H](C)CN(C)C)c1ccccc1S2 | 21µM | ? | ? | ? | 23µM | -
CCOC(=O)C1(C)CCCCN1C(=O)c1ccc(N(C)C)cc1 (stereo not drawn) | 0 | ? | 0 | 0 | ? | -
Cc1c(-c2ccc(Cl)cc2)c(=O)oc2ccc(OC(=O)N3CCOCC3)cc12 | - | 21µM | ? | - | - | -
COc1cc(/C=C/C(=O)c2ccc(C)cc2)ccc1OCC#N | 21µM | ? | ? | -114 | ? | ?
CCCn1nc(NC(=O)c2ccco2)c2cc3ccccc3nc21 | 0 | 15µM | 23µM | 0 | 0 | ?
CCOc1ccc(NC(=O)Cn2ncc3c2-c2cc(C)ccc2OC3)cc1 | - | 0 | 0 | - | - | -
COc1ccc(C(NC(=O)C(C)C)c2c(O)ccc3ccccc23)cc1OC (stereo not drawn) | 0 | 0 | 0 | 0 | 0 | 0
Cc1nn(-c2ccccn2)c2c1C(c1ccsc1)C1=C(CCCC1=O)N2 (stereo not drawn) | 0 | ? | ? | 0 | 0 | ?
COc1cc(CCN(C(=O)c2cccc(S(C)(=O)=O)c2)C(CCc2ccccc2)c2nc3ccccc3[nH]2)cc(OC)c1 (stereo not drawn) | 0 | ? | ? | ? | 0 | -
O=C(CSCc1cccc(Br)c1)N=Nc1c(O)[nH]c2ccccc12 | 0 | 0 | 0 | 0 | 0 | 0
